Mtb betalactam: beta-lactam sensitization of Mtb H37Rv | hit rate 0.27% among 330,000 | AID 434955 | inhibition, % at 25 µM | M. tuberculosis H37Rv growth with meropenem, percent inhibition; call rule not given here;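 also: growth measured after seven days incubation then overnight dye step; 0% = bacteria only wells and 100% = bacteria with antibiotic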
RecA intein inh: Mtb RecA intein splicing inhibition; AID 2221; hit rate 0.75% among 290,000; cell-free RecA intein splicing, fluorescence; P9WHJ3; inhibition, % (no concentration beside the values); in the data active = inhibition above about 30%;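 also: 0% = vehicle wells and 100% = reference inhibitor control wells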
CCHF vOTU inh: CCHFV vOTU protease inhibition; Pep-AMC fluorescence; inhibition, % at 11.5 µM; hit rate 0.55% among 370,000; in the data active = inhibition above about 30%; also: 0% = vehicle wells with enzyme and 100% = no enzyme wells
FBA Mtb inh: Mtb fructose-bisphosphate aldolase inhibition; AID 588726; inhibition, % at 1 µM; purified M. tuberculosis FBA, fluorescence read-out; P9WQA3; hit rate 2.3% among 360,000;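 also: 0% = vehicle and 100% = reference inhibitor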
GDH-TPI counter-1: counter-screen for M. tuberculosis FBA inhibitors: GDH-TPI coupled enzymes; GDH-TPI coupled enzyme counterscreen, NADH absorbance; inhibition, % at 4.8 µM; hit rate 1.2% among 360,000; AID 588335; in the data active = inhibition above about 30%;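 also: 0% = DMSO wells and 100% = wells lacking the enzyme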
Mtb FBA confirm: Mtb FBA inhibition, confirmed | shares compounds with FBA Mtb inh | purified M. tuberculosis FBA, fluorescence read-out | inhibition, % at 1 µM | hit rate 78% among 5,600;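 also: 0% = vehicle wells and 100% = reference inhibitor wells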
GDH-TPI counter-2: counter-screen for M. tuberculosis FBA inhibitors: GDH-TPI coupled enzyme inhibition | shares compounds with FBA Mtb inh | GDH-TPI coupled enzyme counterscreen, fluorescence | inhibition, % at 1 µM | hit rate 81% among 5,600 | AID 652141; in the data active = inhibition above about 10%
GDH-TPI dose: inhibits GDH-TPI coupling enzymes in dose response | shares compounds with FBA Mtb inh | GDH-TPI coupled enzyme assay, fluorescence, artifact counterscreen | IC50, µM | hit rate 79% among 170 | AID 652145; call rule not given here
* marks the source's active call; other numbers are inactive results; x = no result given; + = active, no number. Only some compounds are listed: those with a hit (about 4.2% of all), similar ones and a draw of the others. Rule as the data show it, unless noted: active = inhibition above about 27%; inactive = the rest.

SMILES	Mtb betalactam	RecA intein inh	CCHF vOTU inh	FBA Mtb inh	GDH-TPI counter-1	Mtb FBA confirm	GDH-TPI counter-2	others
CC(C)c1ccc(OCCCCN2CCCCC2)cc1	-4.2	0.0	2.7	97.6*	-0.6	129.8*	106.1*
COC(=O)C1CN(Cc2cn(CCC3OCCO3)nn2)CCS(=O)(=O)N1Cc1ccccc1 (stereo unspecified)	x	x	-5.2	x	x	x	x
Cn1cccc1C(=O)N1CCN(S(=O)(=O)c2ccc([N+](=O)[O-])cc2)CC1	x	x	5.5	x	x	x	x
COc1c2c(cc3oc(CO[C@@H]4O[C@H](CO)[C@@H](O)[C@H](O)[C@H]4O)cc(=O)c13)O[C@H](C(C)(C)O)C2	5.1	x	-7.1	15.5	11.9	x	x
Cc1cccc(-c2oc3ccccc3c2-c2ccc3c(c2)OCO3)c1	1.6	-3.4	2.1	5.3	7.0	x	x
CCOC(=O)COc1c(OC)cc(Cl)cc1C1Nc2ccccc2C(=O)N1c1ccccc1 (stereo unspecified)	2.4	3.7	-53.8	38.6*	6.0	144.0*	117.8*
Cc1cc(=O)[nH]c(SCC(=O)Nc2ccc(F)c(F)c2)n1	x	x	-3.9	x	x	x	x
Nc1c(C(=O)NCc2ccco2)c2nc3ccccc3nc2n1Cc1ccc(F)cc1	-3.4	-108.1	-46.2	58.5*	23.9	37.8*	36.9*
CCOc1ccc(/C=C/C(O)=C2/C(=O)NC3(C)CC2c2ccccc2O3)cc1OC (stereo unspecified)	26.8	-4.7	-8.2	1.0	12.9	x	x
CCOc1ccc2nc(NCCCNS(=O)(=O)c3ccc(F)cc3)c(C#N)cc2c1	2.6	-33.2	x	39.9*	7.8	0.0	-3.1
C(=N\n1cnc2ccccc21)/c1cccnc1	-2.8	-1.6	0.3	-2.1	10.8	x	x
CCOC(=O)c1cc(-c2ccc(OC(F)F)cc2)nc2nc(SC)[nH]c(=O)c12	-0.1	0.0	-48.8	72.1*	29.0	101.2*	87.9*
COc1ccc(N2CCN(CCNS(=O)(=O)c3ccc(Br)s3)CC2)cc1	x	x	-4.7	x	x	x	x
CC(=O)N1CCN(c2ccc(N3CCN(Cc4ccccc4)[C@@H](C)C3)c(C)c2)[C@@H](C)C1	x	x	10.7	x	x	x	x
CCOc1ccccc1C(=O)N1CCC(Oc2cccnc2)CC1	x	x	1.7	x	x	x	x
COc1ccc2sc(C)cc(=O)c2c1	x	x	-144.0	106.6*	15.0	87.9*	51.6*
CCc1ccccc1N(C(=O)c1snc(C(N)=O)c1N)C(C(=O)NCC1CCCO1)c1ccc(OC)c(OC)c1 (stereo unspecified)	x	-1.5	-62.6	62.0*	24.4	+	+
Cc1nc2oc3c(NCc4ccccn4)ncnc3c2c2c1COC(C)(C)C2	0.7	-0.4	-8.0	93.6*	9.1	86.2*	74.3*
Cc1cc(C)cc(NC(=O)N2CCN(Cc3nc4ccccc4c(=O)[nH]3)CC2)c1	x	x	-0.4	x	x	x	x
COc1ccc(-c2ncccc2O)cc1	3.5	-11.5	-12.9	40.2*	0.5	87.7*	91.5*
COc1ccc2ccc(=O)oc2c1CC(=O)C(C)C	-3.7	x	-17.4	39.0*	13.9	26.5	17.6*
C=CCN1C(=O)[C@H](CC(=O)NCc2ccc(C)o2)[C@@]2(C(=O)OCC)CCCC=C12	x	x	-5.2	x	x	x	x
Cc1ccc(C2CC(c3cccs3)n3nc(N)nc3N2)cc1 (stereo unspecified)	-12.3	1.6	-4.5	60.5*	18.4	7.8	4.2
CC(/C=C/c1ccccc1)=N/NC(=O)c1cnccn1	3.2	0.4	-2.1	3.4	23.8	x	x
CCCCNC(=O)C[C@@H]1C(=O)N(Cc2ccc(OC)cc2)C2=CCN(C(=O)OC(C)(C)C)C[C@]21C(=O)OCC	x	x	6.9	x	x	x	x
SMILES	Mtb betalactam	RecA intein inh	CCHF vOTU inh	FBA Mtb inh	GDH-TPI counter-1	Mtb FBA confirm	GDH-TPI counter-2	others
COCCCN1C(=O)[C@H](CC(=O)NCc2cccc(C(F)(F)F)c2)[C@]2(C(=O)OC)CCCCC=C12	x	x	7.4	x	x	x	x
Cc1cc(NC(=O)CCC(=O)N(c2ccccc2C)C(C(=O)NC2CCCC2)c2ccccc2)no1 (stereo unspecified)	8.8	2.0	6.0	86.4*	8.4	+	167.0*
O=c1[nH]c(=O)n(C2CCCCCC2)c(O)c1C=NCc1ccc(F)cc1	2.2	4.3	6.1	-1.8	1.2	x	x
CCCc1cc(=O)oc2cc(C)cc(OCC(=O)N3CCC(C(N)=O)CC3)c12	-4.3	x	-31.6	39.1*	18.6	85.5*	80.9*
CC(=O)Nc1ccc(-c2cc(C(=O)O)c3ccc(C)cc3n2)cc1	0.2	x	-48.6	47.1*	-0.4	5.4	-5.0
Cc1nc(N2CCN(C(=O)c3ccco3)CC2)c(C#N)c2c1CCCC2	14.0	3.4	-17.5	37.9*	11.3	97.8*	83.1*
CC(C)(C)c1cc(NCCCn2ccnc2)n2ncc(-c3ccc(Cl)cc3)c2n1	98.9	17.5	-11.6	60.9*	14.1	59.8*	41.1*
COc1ccc(NC(=O)C2CC2)cc1OC1CCCC1	-0.5	-2.9	x	73.5*	4.3	68.1*	53.9*
O=C(Nc1cccc2ccccc12)N1CCc2ccccc2C1	4.6	3.3	-6.3	42.9*	6.8	14.4	-2.6	GDH-TPI dose=>10
COc1cc(/C=C2\SC(=O)N(CC(=O)Nc3cccc(C)c3)C2=O)ccc1OC(C)C(=O)O (stereo unspecified)	1.9	1.3	5.5	-0.3	18.4	x	x
Cn1c(Cc2cccs2)nnc1SCC(=O)Nc1ccc2c(c1)OCO2	x	x	-4.3	x	x	x	x
CC(C)=NNc1ncnc2nc[nH]c12	x	x	2.1	-1.2	11.2	x	x
COC(=O)C/C=C/[C@H](C)[C@@H](NC(=O)C(F)(F)F)c1ccccc1Br	x	x	3.0	x	x	x	x
COc1cccc2c(=O)c(C(=O)NCCc3ccccc3)c[nH]c12	x	x	-20.9	48.5*	10.0	63.4*	45.1*
CCOC(=O)C1CCN(C(=O)Nc2ccc3nccnc3c2)CC1	-10.4	-5.9	-41.9	36.9*	19.5	56.8*	37.5*
CCC(C)(C)C(=O)N1CCc2cc(S(=O)(=O)N(C)Cc3ccco3)ccc21	x	x	3.0	x	x	x	x
CCOc1cccc(/C=C2/NC(=O)N(CC(=O)Nc3cccc(C)c3)C2=O)c1O	-8.4	-2.0	0.6	-2.2	25.5	x	x
CC(C)N1CCCCC(NC(=O)c2cccc(C(F)(F)F)c2)C1=O (stereo unspecified)	x	x	7.7	x	x	x	x
CCCCC(=O)Nc1ccc2c(c1)nc1n2CCN(CCOC)C1	x	-0.1	-24.6	51.5*	6.6	16.3	12.3*
COc1ccc(-c2cc(C(=O)N3CCC4(CC3)OCCO4)c3ccccc3n2)cc1	-1.0	3.4	-16.5	110.0*	20.5	-0.8	1.1

Compound activity (PubChem)
